Data on 31 sequences can be found in article PMC12820563, “FoxP3 forms a head-to-head dimer in vivo and stabilizes its multimerization on adjacent microsatellites”.

Over roughly 16,000 sequences, “rpm ratio (pull-down/input)” has its median near 0.94; the highest 2% begin near 1.7. The full list was thinned out, with the highest values kept by preference.

The experiment has as its target T1, MBP-FoxP1dN (Mus musculus, UniProt P58462 326-579).
T1 sequence: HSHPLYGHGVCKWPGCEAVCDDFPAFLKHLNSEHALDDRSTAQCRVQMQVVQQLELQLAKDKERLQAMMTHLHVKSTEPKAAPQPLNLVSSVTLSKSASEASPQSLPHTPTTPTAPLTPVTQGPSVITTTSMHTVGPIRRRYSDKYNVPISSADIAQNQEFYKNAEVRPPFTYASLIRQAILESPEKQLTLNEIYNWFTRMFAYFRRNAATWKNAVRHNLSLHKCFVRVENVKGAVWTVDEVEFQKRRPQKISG
Description: PD-seq (MBP pull-down with sequencing); 20 mM Tris-HCl pH 7.5, 100 mM NaCl, 1.5 mM MgCl2, 0.4 uM protein, 0.1 uM dsDNA library, 30 min, room temperature, amylose pull-down; high values mean tight binding. The note with it: protein: recombinant; tags: His6-MBP; chain copies: 2; dsDNA, one strand shown. In outline: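 The N-terminus-lacking fragment of mouse FoxP3 or FoxP1 carried a His6-MBP tag and was expressed in E. coli. At 0.4 µM it was incubated with 0.1 µM Klenow-filled degenerate double-stranded DNA library for 30 min at room temperature in Tris pH 7.5 buffer with NaCl and MgCl2, and complexes were caught on amylose resin, washed three times, released with proteinase K, PCR-barcoded and Illumina-sequenced. Binding is reads-per-million enrichment of pull-down over input with replicates pooled.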
On to “GATGATTGTTCTCCCAGCTGATGAATTGTTAAACTCGAGTAAACAAATTTTCCTAATCTTTCTGTTCAAGCGCCATCTAC”, for which the binding signal was 1.1 RPM ratio (pull-down/input). “GATGATTGTTCTCCCAGCTGATGAATTCTGTGTATCGAGTAAACAAATTTTCCTAATCTTTCTGTTCAAGCGCCATCTAC”: the binding signal was 1.79 RPM ratio (pull-down/input). “GATGATTGTTCTCCCAGCTGATGAATTTCAGCTGTCGAGTAAACAAATTTTCCTAATCTTTCTGTTCAAGCGCCATCTAC”: the binding signal was 0.889 RPM ratio (pull-down/input).

“GATGATTGTTCTCCCAGCTGATGAATTGCAGTTGTCGAGTAAACAAATTTTCCTAATCTTTCTGTTCAAGCGCCATCTAC”: the binding signal was 1.34 RPM ratio (pull-down/input). Take “GATGATTGTTCTCCCAGCTGATGAATTACTACTGTCGAGTAAACAAATTTTCCTAATCTTTCTGTTCAAGCGCCATCTAC”: the binding signal is 1.23 RPM ratio (pull-down/input). With “GATGATTGTTCTCCCAGCTGATGAATTCCTATTTTCGAGTAAACAAATTTTCCTAATCTTTCTGTTCAAGCGCCATCTAC”, the binding signal is 1.86 RPM ratio (pull-down/input). On to “GATGATTGTTCTCCCAGCTGATGAATTGTTTGCATCGAGTAAACAAATTTTCCTAATCTTTCTGTTCAAGCGCCATCTAC”, for which the binding signal is 2.26 RPM ratio (pull-down/input).

Take “GATGATTGTTCTCCCAGCTGATGAATTTACCATCTCGAGTAAACAAATTTTCCTAATCTTTCTGTTCAAGCGCCATCTAC”: the binding signal was 1.19 RPM ratio (pull-down/input).

In the case of “GATGATTGTTCTCCCAGCTGATGAATTGAAATTATCGAGTAAACAAATTTTCCTAATCTTTCTGTTCAAGCGCCATCTAC”, the binding signal is 1.01 RPM ratio (pull-down/input).

As for “GATGATTGTTCTCCCAGCTGATGAATTTGCGATATCGAGTAAACAAATTTTCCTAATCTTTCTGTTCAAGCGCCATCTAC”, the binding signal was 1.19 RPM ratio (pull-down/input). Take “GATGATTGTTCTCCCAGCTGATGAATTTTTGCAATCGAGTAAACAAATTTTCCTAATCTTTCTGTTCAAGCGCCATCTAC”: the binding signal is 1.26 RPM ratio (pull-down/input). Consider “GATGATTGTTCTCCCAGCTGATGAATTCCCTCGGTCGAGTAAACAAATTTTCCTAATCTTTCTGTTCAAGCGCCATCTAC”, for which the binding signal was 0.759 RPM ratio (pull-down/input). As to “GATGATTGTTCTCCCAGCTGATGAATTTATTAAATCGAGTAAACAAATTTTCCTAATCTTTCTGTTCAAGCGCCATCTAC”, the binding signal is 1.39 RPM ratio (pull-down/input). Consider “GATGATTGTTCTCCCAGCTGATGAATTTTGTTTGTCGAGTAAACAAATTTTCCTAATCTTTCTGTTCAAGCGCCATCTAC”, for which the binding signal was 2.66 RPM ratio (pull-down/input).

For the sequence “GATGATTGTTCTCCCAGCTGATGAATTCTCACAGTCGAGTAAACAAATTTTCCTAATCTTTCTGTTCAAGCGCCATCTAC”, the binding signal was 0.875 RPM ratio (pull-down/input). For “GATGATTGTTCTCCCAGCTGATGAATTGTTGTATTCGAGTAAACAAATTTTCCTAATCTTTCTGTTCAAGCGCCATCTAC”, the binding signal was 2.21 RPM ratio (pull-down/input).

As for “GATGATTGTTCTCCCAGCTGATGAATTGATATTTTCGAGTAAACAAATTTTCCTAATCTTTCTGTTCAAGCGCCATCTAC”, the binding signal was 2.4 RPM ratio (pull-down/input). Consider “GATGATTGTTCTCCCAGCTGATGAATTGCGATGCTCGAGTAAACAAATTTTCCTAATCTTTCTGTTCAAGCGCCATCTAC”, for which the binding signal is 1.2 RPM ratio (pull-down/input). As to “GATGATTGTTCTCCCAGCTGATGAATTTGTTTGTTCGAGTAAACAAATTTTCCTAATCTTTCTGTTCAAGCGCCATCTAC”, the binding signal was 2.73 RPM ratio (pull-down/input). Turning to “GATGATTGTTCTCCCAGCTGATGAATTGTGCCTGTCGAGTAAACAAATTTTCCTAATCTTTCTGTTCAAGCGCCATCTAC”, the binding signal was 0.964 RPM ratio (pull-down/input). “GATGATTGTTCTCCCAGCTGATGAATTTTTGCACTCGAGTAAACAAATTTTCCTAATCTTTCTGTTCAAGCGCCATCTAC”: the binding signal was 0.891 RPM ratio (pull-down/input).

“GATGATTGTTCTCCCAGCTGATGAATTTGCTGTTTCGAGTAAACAAATTTTCCTAATCTTTCTGTTCAAGCGCCATCTAC”: the binding signal is 1.33 RPM ratio (pull-down/input). Consider “GATGATTGTTCTCCCAGCTGATGAATTATTGTCGTCGAGTAAACAAATTTTCCTAATCTTTCTGTTCAAGCGCCATCTAC”, for which the binding signal is 1.56 RPM ratio (pull-down/input).

“GATGATTGTTCTCCCAGCTGATGAATTCTTTGTGTCGAGTAAACAAATTTTCCTAATCTTTCTGTTCAAGCGCCATCTAC”: the binding signal is 1.06 RPM ratio (pull-down/input).

For “GATGATTGTTCTCCCAGCTGATGAATTGACCATGTCGAGTAAACAAATTTTCCTAATCTTTCTGTTCAAGCGCCATCTAC”, the binding signal is 0.875 RPM ratio (pull-down/input). On to “GATGATTGTTCTCCCAGCTGATGAATTCAACGCGTCGAGTAAACAAATTTTCCTAATCTTTCTGTTCAAGCGCCATCTAC”, for which the binding signal was 0.959 RPM ratio (pull-down/input). In the case of “GATGATTGTTCTCCCAGCTGATGAATTTCAACATTCGAGTAAACAAATTTTCCTAATCTTTCTGTTCAAGCGCCATCTAC”, the binding signal is 0.964 RPM ratio (pull-down/input). With “GATGATTGTTCTCCCAGCTGATGAATTTATCTGATCGAGTAAACAAATTTTCCTAATCTTTCTGTTCAAGCGCCATCTAC” the figure was 1.07 RPM ratio (pull-down/input); with “GATGATTGTTCTCCCAGCTGATGAATTCATGCATTCGAGTAAACAAATTTTCCTAATCTTTCTGTTCAAGCGCCATCTAC”, 1.29 RPM ratio (pull-down/input); with “GATGATTGTTCTCCCAGCTGATGAATTTGGGTCTTCGAGTAAACAAATTTTCCTAATCTTTCTGTTCAAGCGCCATCTAC”, 0.904 RPM ratio (pull-down/input).

With “GATGATTGTTCTCCCAGCTGATGAATTCCTACCGTCGAGTAAACAAATTTTCCTAATCTTTCTGTTCAAGCGCCATCTAC”, the binding signal was 0.731 RPM ratio (pull-down/input).
